# Test results from PubChem BioAssay (EPA / NIEHS).
# Records with an inconclusive call do not appear. The source made the active and inactive calls. The calls were made as follows: active = hit-call score of the fitted dose curve at least 0.9, where 1 is the maximum; inconclusive = response in the unintended direction; inactive = score below 0.9.
# What was measured:
# Adra2b (gene 24174) = Adra2b (gene 24174) (UniProt P19328); assay: NVS_GPCR_rmAdra2B: NovaScreen (NVS) G Protein-Coupled Receptor Assay for hybird cells Adrenergic, Alpha 2B Receptor (Adra2B) (AID 2283306)
# Outline: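 Compounds screened first at 25 uM in duplicate, with actives followed up in concentration-response; specific radioligand displacement from hybrid neuroglioma/blastoma cell membrane preparations measured by filter scintillation counting after 1 h, normalized to DMSO.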
# [1] = molecular target: rat Opioid Receptor, Non-selective Sodium (Na+) Binding, Oprm1 (gene 25601) (UniProt P33535); assay: NVS_GPCR_rOpiate_NonSelectiveNa: NovaScreen (NVS) G Protein-Coupled Receptor Assay for rat Opioid Receptor, Non-selective Sodium (Na+) Binding (AID 2283311)
# Outline: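 Filtration radioligand binding on rat forebrain membrane preparations, read 1.5 h after dosing. Single-concentration 25 µM primary screen in duplicate, followed by singleton concentration series to 50 µM max for actives; DMSO baseline.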
# [2] = tested on: rat Adrenergic, Alpha 1B Receptor (Adra1B), gene 24173; assay: NVS_GPCR_rAdra1B: NovaScreen (NVS) G Protein-Coupled Receptor Assay for rat Adrenergic, Alpha 1B Receptor (Adra1B) (AID 2283297)
# Outline: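 Filter-binding radioligand competition on membranes from rat liver, read after 1 h by scintillation counting. Single-concentration duplicate screen at 25 uM, followed by concentration-response on actives, normalised to DMSO.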
# [3] = molecular target: rat Adrenergic Receptor, Alpha 2 (Adra2), Non-selective Binding, Adra2a (gene 25083) (UniProt P22909); assay: NVS_GPCR_rAdra2_NonSelective: NovaScreen (NVS) G Protein-Coupled Receptor Assay for rat Adrenergic Receptor, Alpha 2 (Adra2), Non-selective Binding (AID 2283299)
# Experimental: (§1) NVS_GPCR_rAdra2_NonSelective is a biochemical, single-readout assay that uses extracted gene-proteins from Rat cortical membranes in a tissue-based cell-free assay. Measurements were taken 1.25 hours after chemical dosing in a 48-well plate.NVS_GPCR_rAdra2_NonSelective is one of one assay component(s) measured or calculated from the NVS_GPCR_rAdra2_NonSelective assay. It is designed to make measurements of radioligand binding, a form of binding reporter, as detected with scintillation counting signals by Filter-based radiodetection technology.Data from the assay component NVS_GPCR_rAdra2_NonSelective was analyzed into 1 assay endpoint. This assay endpoint, NVS_GPCR_rAdra2_NonSelective, was analyzed in the positive analysis fitting direction relative to DMSO as the negative control and baseline of activity. Using a type of binding reporter, loss-of-signal activity can be used to understand changes in the binding as they relate to the gene Adra2a. Furthermore, this assay endpoint can be referred to as a primary readout, because the performed assay has only produced 1 assay endpoint. To generalize the intended target to other relatable targets, this assay endpoint is annotated to the gpcr intended target family, where the subfamily is rhodopsin-like receptor.
# Binding assays used specific radioligands (tritiated, iodinated) with non-radioactive competitive displacement ligands in agonist or antagonist protocols (as indicated) and various reference compounds and inhibitors to titrate specific binding to receptors and transporters. Most enzyme assays (CYPs, kinases, phosphatases, proteases, HDACs) used recombinant protein and specific substrates (fluorescence mostly, some colorimetric and radioactive) and inhibitors, followed by a biochemical separation of substrate and product. All assays for the biochemical HTS were initially run in duplicate at a single concentration (10 uM for CYP450 assays and 25 uM for all others). […] Each assay was run with positive and negative controls, and concurrent controls on every plate. The follow-up (secondary) screen tested active chemical-pairs in concentration series, as well as a few additional assays not tested in the primary screen, some selected negative inactives, and several cases re-run in the concentration series for confirmatory purposes.
# [4] = molecular target: rat Neurokinin-3 Receptor (NK3), Tacr3 (gene 24808) (UniProt P16177); assay: NVS_GPCR_rNK3: NovaScreen (NVS) G Protein-Coupled Receptor Assay for rat Neurokinin-3 Receptor (NK3) (AID 2283310)
# Outline: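 Filter-based radioligand displacement on rat cortex membrane preparations, read by scintillation 2 h post-dose. Chemicals first tested in duplicate at 25 uM; actives followed up in concentration series with a 50 uM maximum.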
# [5] = molecular target: rat Somatostatin Receptor (SST), Sstr1 (gene 25033) (UniProt P28646); assay: NVS_GPCR_rSST: NovaScreen (NVS) G Protein-Coupled Receptor Assay for rat Somatostatin Receptor (SST) (AID 2283314)
# Experimental: as §1, with “NVS_GPCR_rSST” for “NVS_GPCR_rAdra2_NonSelective”, “forebrain” for “cortical”, “1 hour” for “1.25 hours”, “96-well plate.NVS_GPCR_rSST” for “48-well plate.NVS_GPCR_rAdra2_NonSelective”, “NVS_GPCR_rSST,” for “NVS_GPCR_rAdra2_NonSelective,”, “Sstr1.” for “Adra2a.”
# Binding assays used specific radioligands (tritiated, iodinated) with non-radioactive competitive displacement ligands in agonist or antagonist protocols (as indicated) and various reference compounds and inhibitors to titrate specific binding to receptors and transporters. Most enzyme assays (CYPs, kinases, phosphatases, proteases, HDACs) used recombinant protein and specific substrates (fluorescence mostly, some colorimetric and radioactive) and inhibitors, followed by a biochemical separation of substrate and product. All assays for the biochemical HTS were initially run in duplicate at a single concentration (10 uM for CYP450 assays and 25 uM for all others). Assay-chemical combinations meeting a pre-defined threshold (e.g., 30% inhibition and other criteria defined below) were then run in singleton concentration-response format with maximum concentration of 20 uM for CYPs and 50 uM for all others. Each assay was run with positive and negative controls, and concurrent controls on every plate. The follow-up (secondary) screen tested active chemical-pairs in concentration series, as well as a few additional assays not tested in the primary screen, some selected negative inactives, and several cases re-run in the concentration series for confirmatory purposes.
# [6] = molecular target: rat Adrenergic Receptor, Beta (Adrb), Non-selective Binding, Adrb1 (gene 24925) (UniProt P18090); assay: NVS_GPCR_rAdrb_NonSelective: NovaScreen (NVS) G Protein-Coupled Receptor Assay for rat Adrenergic Receptor, Beta (Adrb), Non-selective Binding (AID 2283298)
# Outline: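 Rat cortical membranes incubated 1 h with beta-adrenergic radioligand and test chemical; bound ligand measured by filtration and scintillation counting. Screen at 25 uM duplicate, then concentration series with 50 uM maximum; loss of signal versus DMSO.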
# [7] = molecular target: rat Neurokinin-1 Receptor (NK1), Tacr1 (gene 24807) (UniProt P14600); assay: NVS_GPCR_rNK1: NovaScreen (NVS) G Protein-Coupled Receptor Assay for rat Neurokinin-1 Receptor (NK1) (AID 2283309)
# Outline: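 Competitive radioligand binding to NK1 in rat submaxillary membranes, 1 h incubation, filtration and scintillation read-out. Compounds first screened at 25 uM in duplicate, then concentration-response for actives; signal loss relative to DMSO.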
# [8] = molecular target: rat Gamma-Aminobutyric Acid Type B Receptor (GABBR), Gabbr1 (gene 81657) (UniProt Q9Z0U4); assay: NVS_GPCR_rGABBR: NovaScreen (NVS) G Protein-Coupled Receptor Assay for rat Gamma-Aminobutyric Acid Type B Receptor (GABBR) (AID 2283301)
# Experimental: NVS_GPCR_rGABBR is a biochemical, single-readout assay that uses extracted gene-proteins from Rat cortical membranes in a tissue-based cell-free assay. Measurements were taken 1 hour after chemical dosing in a 96-well plate.NVS_GPCR_rGABBR is one of one assay component(s) measured or calculated from the NVS_GPCR_rGABBR assay. It is designed to make measurements of radioligand binding, a form of binding reporter, as detected with scintillation counting signals by Filter-based radiodetection technology.Data from the assay component NVS_GPCR_rGABBR was analyzed into 1 assay endpoint. This assay endpoint, NVS_GPCR_rGABBR, was analyzed in the positive analysis fitting direction relative to DMSO as the negative control and baseline of activity. Using a type of binding reporter, loss-of-signal activity can be used to understand changes in the binding as they relate to the gene Gabbr1. Furthermore, this assay endpoint can be referred to as a primary readout, because the performed assay has only produced 1 assay endpoint. To generalize the intended target to other relatable targets, this assay endpoint is annotated to the gpcr intended target family, where the subfamily is metabotropic glutamate receptor. […]
# [9] = molecular target: rat Histamine Receptor (H3), Hrh3 (gene 85268) (UniProt Q9QYN8); assay: NVS_GPCR_rH3: NovaScreen (NVS) G Protein-Coupled Receptor Assay for rat Histamine Receptor (H3) (AID 2283303)
# Outline: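 Filter-binding radioligand competition on rat forebrain membranes, 1 h incubation; compounds screened at 25 µM in duplicate and followed in concentration series to 50 µM, loss of bound signal vs DMSO.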
# Sequence of rat Neurokinin-1 Receptor (NK1), Tacr1 (gene 24807) (P14600 whole entry, looked up): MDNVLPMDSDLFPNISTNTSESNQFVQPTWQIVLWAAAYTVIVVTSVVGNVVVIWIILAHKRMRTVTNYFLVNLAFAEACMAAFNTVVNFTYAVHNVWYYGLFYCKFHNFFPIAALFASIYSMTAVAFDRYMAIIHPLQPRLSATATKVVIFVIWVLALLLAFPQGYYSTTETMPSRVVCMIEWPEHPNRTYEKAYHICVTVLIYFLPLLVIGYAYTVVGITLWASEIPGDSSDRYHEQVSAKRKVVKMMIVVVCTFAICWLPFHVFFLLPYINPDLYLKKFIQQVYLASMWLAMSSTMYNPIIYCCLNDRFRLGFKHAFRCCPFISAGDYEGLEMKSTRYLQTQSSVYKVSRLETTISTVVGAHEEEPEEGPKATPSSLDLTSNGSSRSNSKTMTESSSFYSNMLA
# Sequence of rat Adrenergic Receptor, Alpha 2 (Adra2), Non-selective Binding, Adra2a (gene 25083) (P22909 whole entry, looked up): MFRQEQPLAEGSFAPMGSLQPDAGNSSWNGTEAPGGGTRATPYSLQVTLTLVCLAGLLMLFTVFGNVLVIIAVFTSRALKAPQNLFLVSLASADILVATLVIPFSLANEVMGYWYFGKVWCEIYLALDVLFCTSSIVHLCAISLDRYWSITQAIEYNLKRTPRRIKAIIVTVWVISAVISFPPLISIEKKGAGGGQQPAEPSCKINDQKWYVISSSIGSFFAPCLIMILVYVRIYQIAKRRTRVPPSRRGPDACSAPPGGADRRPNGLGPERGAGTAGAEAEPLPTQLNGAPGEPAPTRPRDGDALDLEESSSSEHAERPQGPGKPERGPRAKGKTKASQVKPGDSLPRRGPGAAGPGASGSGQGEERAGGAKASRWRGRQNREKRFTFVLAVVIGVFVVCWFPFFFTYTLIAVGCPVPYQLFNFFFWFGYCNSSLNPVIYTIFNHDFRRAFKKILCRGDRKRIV
# Sequence of rat Somatostatin Receptor (SST), Sstr1 (gene 25033) (P28646 whole entry, looked up): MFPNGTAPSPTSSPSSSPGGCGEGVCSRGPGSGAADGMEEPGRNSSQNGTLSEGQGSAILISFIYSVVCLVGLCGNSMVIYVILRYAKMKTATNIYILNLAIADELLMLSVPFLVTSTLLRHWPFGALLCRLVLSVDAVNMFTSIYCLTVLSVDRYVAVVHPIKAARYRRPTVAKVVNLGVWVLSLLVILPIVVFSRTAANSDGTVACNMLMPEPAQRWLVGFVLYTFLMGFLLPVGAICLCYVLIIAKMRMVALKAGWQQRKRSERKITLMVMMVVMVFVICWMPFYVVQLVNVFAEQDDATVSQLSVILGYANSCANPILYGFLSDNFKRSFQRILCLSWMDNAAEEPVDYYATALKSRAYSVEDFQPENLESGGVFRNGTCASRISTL
# Sequence of rat Adrenergic Receptor, Beta (Adrb), Non-selective Binding, Adrb1 (gene 24925) (P18090 whole entry, looked up): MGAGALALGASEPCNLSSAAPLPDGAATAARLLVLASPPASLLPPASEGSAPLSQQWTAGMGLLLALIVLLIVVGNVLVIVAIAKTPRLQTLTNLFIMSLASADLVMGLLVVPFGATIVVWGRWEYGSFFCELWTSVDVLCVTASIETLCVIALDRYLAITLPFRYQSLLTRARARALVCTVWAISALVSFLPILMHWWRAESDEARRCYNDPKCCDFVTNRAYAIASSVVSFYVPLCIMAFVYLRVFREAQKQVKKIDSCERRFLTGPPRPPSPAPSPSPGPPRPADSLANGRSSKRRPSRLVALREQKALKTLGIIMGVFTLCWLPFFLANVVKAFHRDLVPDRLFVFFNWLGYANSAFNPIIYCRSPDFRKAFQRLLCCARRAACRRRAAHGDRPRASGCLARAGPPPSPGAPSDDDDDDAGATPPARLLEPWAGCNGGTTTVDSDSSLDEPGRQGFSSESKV
# Sequence of rat Opioid Receptor, Non-selective Sodium (Na+) Binding, Oprm1 (gene 25601) (P33535 whole entry, looked up): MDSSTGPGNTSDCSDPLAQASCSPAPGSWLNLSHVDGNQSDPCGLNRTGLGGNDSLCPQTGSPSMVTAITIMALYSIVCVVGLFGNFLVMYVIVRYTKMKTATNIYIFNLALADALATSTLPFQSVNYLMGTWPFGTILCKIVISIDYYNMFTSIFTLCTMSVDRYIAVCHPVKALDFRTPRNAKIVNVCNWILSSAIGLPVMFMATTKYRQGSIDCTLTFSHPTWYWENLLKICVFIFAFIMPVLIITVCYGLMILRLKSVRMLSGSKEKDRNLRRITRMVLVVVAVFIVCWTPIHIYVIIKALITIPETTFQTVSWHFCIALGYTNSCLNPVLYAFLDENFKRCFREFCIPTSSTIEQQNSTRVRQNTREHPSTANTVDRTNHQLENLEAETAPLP
# Sequence of Adra2b (gene 24174) (P19328 whole entry, looked up): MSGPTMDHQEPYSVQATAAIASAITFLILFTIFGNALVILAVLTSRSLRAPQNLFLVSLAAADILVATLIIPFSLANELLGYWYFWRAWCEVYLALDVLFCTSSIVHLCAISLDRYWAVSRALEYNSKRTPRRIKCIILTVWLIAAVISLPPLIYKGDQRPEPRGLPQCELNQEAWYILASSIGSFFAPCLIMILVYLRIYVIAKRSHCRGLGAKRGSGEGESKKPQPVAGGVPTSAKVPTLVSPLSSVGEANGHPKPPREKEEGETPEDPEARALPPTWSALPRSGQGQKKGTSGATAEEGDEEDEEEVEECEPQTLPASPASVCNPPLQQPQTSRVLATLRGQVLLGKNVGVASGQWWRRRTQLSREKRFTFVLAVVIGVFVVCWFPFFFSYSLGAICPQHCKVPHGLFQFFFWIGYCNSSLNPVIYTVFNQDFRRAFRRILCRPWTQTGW
# Sequence of rat Neurokinin-3 Receptor (NK3), Tacr3 (gene 24808) (P16177 whole entry, looked up): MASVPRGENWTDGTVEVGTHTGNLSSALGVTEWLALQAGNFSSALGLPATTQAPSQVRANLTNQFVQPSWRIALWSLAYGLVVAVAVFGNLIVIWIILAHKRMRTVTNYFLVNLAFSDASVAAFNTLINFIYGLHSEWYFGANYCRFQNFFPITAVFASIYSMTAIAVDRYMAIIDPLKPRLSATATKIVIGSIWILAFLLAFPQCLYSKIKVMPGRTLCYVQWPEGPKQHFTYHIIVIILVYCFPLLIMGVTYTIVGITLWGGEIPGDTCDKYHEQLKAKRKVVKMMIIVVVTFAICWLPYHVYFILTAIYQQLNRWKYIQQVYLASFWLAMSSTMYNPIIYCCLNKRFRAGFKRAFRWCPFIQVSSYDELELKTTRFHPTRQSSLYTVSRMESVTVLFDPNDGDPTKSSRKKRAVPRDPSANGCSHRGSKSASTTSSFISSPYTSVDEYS
# Sequence of rat Histamine Receptor (H3), Hrh3 (gene 85268) (Q9QYN8 whole entry, looked up): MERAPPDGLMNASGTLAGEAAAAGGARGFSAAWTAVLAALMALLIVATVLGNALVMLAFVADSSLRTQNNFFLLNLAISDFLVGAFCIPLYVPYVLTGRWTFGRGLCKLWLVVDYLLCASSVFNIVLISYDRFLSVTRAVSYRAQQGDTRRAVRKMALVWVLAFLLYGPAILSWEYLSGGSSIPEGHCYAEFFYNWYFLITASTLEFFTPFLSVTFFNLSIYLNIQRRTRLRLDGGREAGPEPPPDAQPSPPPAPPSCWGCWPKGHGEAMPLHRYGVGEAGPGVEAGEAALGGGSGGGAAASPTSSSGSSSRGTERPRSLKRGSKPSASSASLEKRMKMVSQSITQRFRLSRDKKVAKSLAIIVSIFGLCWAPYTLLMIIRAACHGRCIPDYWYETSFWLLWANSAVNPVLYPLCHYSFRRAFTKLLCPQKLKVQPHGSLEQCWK
# Sequence of rat Gamma-Aminobutyric Acid Type B Receptor (GABBR), Gabbr1 (gene 81657) (Q9Z0U4 whole entry, looked up): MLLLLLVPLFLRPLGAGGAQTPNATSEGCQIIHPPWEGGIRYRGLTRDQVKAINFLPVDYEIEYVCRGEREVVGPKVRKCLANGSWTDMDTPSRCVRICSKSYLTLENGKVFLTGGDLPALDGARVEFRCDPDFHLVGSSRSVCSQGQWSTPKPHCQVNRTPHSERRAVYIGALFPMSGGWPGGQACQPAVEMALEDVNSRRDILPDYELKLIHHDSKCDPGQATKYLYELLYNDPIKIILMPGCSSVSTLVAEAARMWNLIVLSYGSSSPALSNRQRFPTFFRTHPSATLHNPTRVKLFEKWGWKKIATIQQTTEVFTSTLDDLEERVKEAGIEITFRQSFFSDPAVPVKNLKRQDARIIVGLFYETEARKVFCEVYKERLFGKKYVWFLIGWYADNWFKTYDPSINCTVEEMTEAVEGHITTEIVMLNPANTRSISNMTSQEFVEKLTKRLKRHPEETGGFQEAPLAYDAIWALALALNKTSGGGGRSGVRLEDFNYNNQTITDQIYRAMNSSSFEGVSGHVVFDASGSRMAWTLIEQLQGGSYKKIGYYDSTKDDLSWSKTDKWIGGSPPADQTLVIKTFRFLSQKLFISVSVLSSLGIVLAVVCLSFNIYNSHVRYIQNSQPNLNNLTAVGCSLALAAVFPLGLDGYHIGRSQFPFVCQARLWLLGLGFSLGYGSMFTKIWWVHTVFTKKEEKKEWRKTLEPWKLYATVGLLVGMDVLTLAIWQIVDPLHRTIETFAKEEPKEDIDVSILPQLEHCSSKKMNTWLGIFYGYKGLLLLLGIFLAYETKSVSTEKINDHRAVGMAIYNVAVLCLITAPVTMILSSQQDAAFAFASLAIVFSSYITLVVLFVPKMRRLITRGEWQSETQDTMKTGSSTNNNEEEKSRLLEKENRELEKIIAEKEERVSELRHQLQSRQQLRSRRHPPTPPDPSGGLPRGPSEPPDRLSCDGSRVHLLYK
structure (smiles),measurement,setting,value
Cc1ccc(-c2cc(C(F)(F)F)nn2-c2ccc(S(N)(=O)=O)cc2)cc1,outcome,Adra2b (gene 24174),inactive
same,outcome,[1],inactive
COc1ccc(OC(F)(F)F)cc1CN[C@H]1CCCN[C@H]1c1ccccc1,AC50,[2],14.8 µM (active)
same,AC50,[3],13.1 µM (active)
same,AC50,Adra2b (gene 24174),9.2 µM (active)
same,AC50,[4],12.5 µM (active)
same,outcome,[1],inactive
same,AC50,[5],8.11 µM (active)
C/C=C/c1ccc(OC)cc1,AC50,[6],0.28 µM (active)
Cc1c(C)c2c(c(C)c1O)CCC(C)(COc1ccc(CC3SC(=O)NC3=O)cc1)O2 (configuration not stated),outcome,[1],inactive
O=Cc1ccccc1C=O,outcome,[2],inactive
CCN(CC)CCOc1ccc(C(=C(Cl)c2ccccc2)c2ccccc2)cc1,AC50,[2],21 µM (active)
same,AC50,Adra2b (gene 24174),16 µM (active)
same,AC50,[7],21 µM (active)
same,AC50,[1],21 µM (active)
CCCCCCCCCCCCCCOS(=O)(=O)O,AC50,[2],20.9 µM (active)
CN(C)CCCN1c2ccccc2Sc2ccc(Cl)cc21,AC50,[2],0.0108 µM (active)
same,AC50,[7],25 µM (active)
same,AC50,[1],9.16 µM (active)
NCCOCCOCCN,outcome,[8],inactive
CCCCCCC(C=O)=Cc1ccccc1,outcome,[5],inactive
COC(=O)[C@H]1[C@H]2C[C@@H]3c4[nH]c5cc(OC)ccc5c4CCN3C[C@H]2C[C@@H](OC(=O)c2cc(OC)c(OC)c(OC)c2)[C@@H]1OC,AC50,[2],21.1 µM (active)
same,AC50,[4],10.6 µM (active)
same,AC50,[1],21.1 µM (active)
CCc1nc(N)nc(N)c1-c1ccc(Cl)cc1,AC50,[2],4.4 µM (active)
same,AC50,[3],6.56 µM (active)
same,AC50,Adra2b (gene 24174),5.45 µM (active)
same,outcome,[1],inactive
NC=O,outcome,[7],inactive
CC(C)NCC(O)c1ccc(O)c(O)c1 (configuration not stated),outcome,[2],inactive
CN(C)CCCN(C)CCCN(C)C,outcome,[2],inactive
same,AC50,[9],25 µM (active)
O=C(N[C@@H](c1ccccc1)[C@@H]1CCCCN1)c1cccc(C(F)(F)F)c1Cl,AC50,[3],39.2 µM (active)
same,outcome,[9],inactive
same,AC50,[1],31.4 µM (active)
same,AC50,[5],6.67 µM (active)
CC(C)(C)c1ccccc1,outcome,[1],inactive
NC(=Nc1ccccc1)Nc1ccccc1,outcome,[3],inactive
same,AC50,Adra2b (gene 24174),11.7 µM (active)
Cn1cnc2c1c(=O)[nH]c(=O)n2C,outcome,[2],inactive
CSc1ccc(Oc2ccc(S(N)(=O)=O)cc2CN(C)C)cc1C,AC50,[2],0.875 µM (active)
same,AC50,[6],25 µM (active)
same,AC50,[3],10.6 µM (active)
same,AC50,Adra2b (gene 24174),1.74 µM (active)
same,AC50,[7],25 µM (active)
same,AC50,[1],3.74 µM (active)
CCCCc1nc2cccnc2n1Cc1ccc(-c2ccccc2-c2nnn[nH]2)cc1,outcome,[7],inactive
same,AC50,[4],5.16 µM (active)
CCC(C)N(C)C(=O)c1cc2ccccc2c(-c2ccccc2Cl)n1 (configuration not stated),AC50,[4],6.96 µM (active)
CN(C)C(=O)NC1(c2ccccc2)CCN(CC[C@@]2(c3ccc(F)c(F)c3)CN(C(=O)c3ccccc3)CCO2)CC1,outcome,[7],inactive
same,outcome,[4],inactive
same,AC50,[1],3.23 µM (active)
Cc1cc(SC2=C(O)C[C@@](CCc3ccc(N)cc3)(C(C)C)OC2=O)c(C(C)(C)C)cc1CO,outcome,[8],inactive
same,outcome,Adra2b (gene 24174),inactive
same,outcome,[1],inactive
same,AC50,[5],17.2 µM (active)
CN(C)C(=O)NC1(c2ccccc2)CCN(CCC[C@]2(c3ccc(Cl)c(Cl)c3)CCCN(C(=O)c3ccccc3)C2)CC1,AC50,[7],10.5 µM (active)
same,AC50,[4],0.0731 µM (active)
same,AC50,[1],2.12 µM (active)
O=C1OC(c2ccc(O)cc2)(c2ccc(O)cc2)c2ccccc21,AC50,[1],0.604 µM (active)
CCCCCCCCCC[N+](C)(C)[O-],outcome,[6],inactive
same,outcome,[4],inactive
